This is a sample that favours compounds with a hit; in the whole collection about 2.3% have one here.
CHRM1 PAM: positive allosteric modulators of human M1 muscarinic receptor. P11229. CHO-K1 hM1, Fluo-8 calcium fluorescence, ACh EC20; 0% = ACh EC20, 100% = maximal ACh. activation, % at 3 µM. hit rate 0.088% among 360,000. AID 588819; in the data active = activation above about 19%, passing the limit was not always enough
Target sequence (P11229 whole entry, looked up): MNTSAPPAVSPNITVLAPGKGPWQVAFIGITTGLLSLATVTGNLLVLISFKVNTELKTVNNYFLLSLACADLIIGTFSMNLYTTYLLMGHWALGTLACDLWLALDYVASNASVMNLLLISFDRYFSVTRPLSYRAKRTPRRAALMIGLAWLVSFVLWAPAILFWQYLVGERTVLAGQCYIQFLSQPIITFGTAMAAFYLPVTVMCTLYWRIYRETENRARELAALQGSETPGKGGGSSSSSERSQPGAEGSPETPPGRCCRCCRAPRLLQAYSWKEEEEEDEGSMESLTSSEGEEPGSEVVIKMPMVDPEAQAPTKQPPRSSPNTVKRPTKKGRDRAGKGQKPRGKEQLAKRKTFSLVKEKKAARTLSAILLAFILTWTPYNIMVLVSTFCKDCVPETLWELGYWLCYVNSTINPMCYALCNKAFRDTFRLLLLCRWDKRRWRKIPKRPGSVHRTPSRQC
M1 ag parental: M1 agonist counterscreen hit in parental CHO-K1 cells | Fluo-8 calcium fluorescence; scaled to maximal ATP response, vehicle zero | activation, % at 3 µM | hit rate 0.48% among 360,000 | AID 602248; in the data active = activation above about 15%;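 also: untransfected CHO-K1 host cells lacking M1 receptor as counterscreen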
CHO-K1 Ca antag: nonselective inhibitor or artifact in parental CHO-K1 cells. ATP-induced calcium, Fluo-8 fluorescence. inhibition, % at 3 µM. hit rate 0.6% among 360,000. AID 602250;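 active = inhibition above a per-plate cutoff, the plate's mean sample inhibition plus 3 SD, cut at about 24% in these data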
CHO-K1 Ca PAM: counter-screen for M1 PAMs: effect in parental CHO-K1 cells. activation, % at 3 µM. hit rate 0.02% among 360,000. ATP EC20, Fluo-8 calcium fluorescence; 0% at ATP EC20, 100% at ATP max;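 active = activation above the run cutoff, the mean activation of all test compounds plus 3 SD, cut at about 40% in these data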;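 also: peak over basal fluorescence ratio in a 140 s read after ATP addition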
M1 antag: antagonists of human M1 muscarinic receptor | CHO-K1 hM1, Fluo-8 calcium fluorescence, ACh EC80 antagonist | hit rate 1.3% among 360,000 | inhibition, % at 3 µM | P11229 | AID 588852;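 active = percent inhibition above its own plate's cutoff, namely the mean of that plate's compound wells plus 3 SD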;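 also: peak over basal fluorescence ratio during 140 s after agonist addition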
CHRM1 agonist: activates human CHRM1 receptor | AID 588814 | P11229 | hit rate 0.33% among 360,000 | CHO-K1 hM1, Fluo-8 calcium fluorescence, agonist mode; 0% DMSO, 100% acetylcholine EC100 | activation, % at 3 µM;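 active = activation above the run's mean compound activation plus 3 SD, cut at about 16% in these data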;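 also: peak over basal fluorescence ratio within a 140 s kinetic read after compound addition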
Each line names hits and unclear results; the compound was inactive in the other large screens.

Cc1cc(C)c(S(=O)(=O)Cc2ccccc2)c(=O)[nH]1	CHO-K1 Ca antag 25
O=C(N1CCOCC1)C1(c2ccc(Cl)cc2)CCCC1	none
Cn1c(SCc2ccccc2Cl)nnc1-c1cnccn1	CHO-K1 Ca antag 24
CCOC(=O)N1CCC(NC(=O)C2CCCN(S(=O)(=O)c3cccnc3)C2)CC1 (stereo not drawn)	CHO-K1 Ca antag 42
N#C/C(=C/c1ccc(N2CCCCC2)o1)C(=O)Nc1ccc2ccccc2c1	M1 ag parental 266, CHO-K1 Ca antag 85, M1 antag 87, CHRM1 agonist 240
CC(OC(=O)[C@@H](NC(=O)OCc1ccccc1)C(C)C)C(=O)Nc1ccc(N2CCOCC2)cc1 (stereo partly drawn)	none
Nc1[nH]c(C(=O)c2ccccc2)c(-c2ccccc2Br)c1C(=O)c1ccccc1	CHO-K1 Ca PAM 42 (no result: CHRM1 PAM, M1 antag, CHRM1 agonist)
CC(CN1CCCCC1)OC(=O)C1c2ccccc2Oc2ccccc21 (stereo not drawn)	M1 antag 87
CCOCCCn1c(SCC(=O)Nc2ccc(NC(C)=O)cc2)nc2ccccc2c1=O	none
CCCC(=O)Nc1ccc2c(c1)nc(CCN1CCN(c3ccccn3)CC1)n2C	none
O=C(Nc1cc(=O)c2ccccc2o1)N1CCCCC1	none
CCOc1ccc(C(=O)Nc2cccc3ncccc23)cc1Br	none
CN(C)C(CNC(=O)c1cc(S(=O)(=O)N(C)Cc2ccccc2)ccc1Cl)c1ccco1 (stereo not drawn)	M1 antag 31
Clc1ccc(-c2ccc(-c3nn4c(-c5ccco5)nnc4s3)o2)cc1	none
Cc1ccc(S(=O)(=O)N2C[C@H]3[C@H]4C(=O)N(c5ccccc5)C(=O)[C@H]4C[C@H](OC(=O)NCc4ccccc4F)[C@@]3(O)C2)cc1	none
CC(=O)NCCC(=O)NCC1(N(C)Cc2ccccc2)Cc2ccccc2C1	M1 ag parental 16
CC1(C)Cc2c(cnn2-c2ccc(F)cc2)C(NC(=O)c2ccc(=O)oc2)C1 (stereo not drawn)	none
CSc1ccc(C(=O)C2CCCN(Cc3cccc4nccnc34)C2)cc1 (stereo not drawn)	M1 antag 67.8
CN(C)S(=O)(=O)c1ccc2oc(SCC(N)=O)nc2c1	none
Cc1nc2ccccc2c(=O)n1/N=C/c1cn[nH]c1-c1ccccc1	none
c1ccc2c(Nc3ccc4c(c3)OCCO4)c3c(nc2c1)CCCC3	M1 antag 28
CN(C)C(CNC(=O)CCC(=O)c1ccc(Br)cc1)c1ccccc1 (stereo not drawn)	M1 antag 35
Cc1cc(C(=O)N2CCCC(C)(C(=O)NS(=O)(=O)C3CC3)C2)nn1C(C)(C)C (stereo not drawn)	none
Cc1ccc(N(CC(=O)NC2CCCCC2)C(=O)CNC(=O)c2ccco2)cc1F	none
O=C(NCCc1nc2ccccc2[nH]1)c1ccc(Cl)c([N+](=O)[O-])c1	M1 antag 29
CCCC#CCN1CCN(C23CC4CC(CC(C4)C2)C3)CC1	M1 antag 46.9
O=C(c1ccc2c(c1)OCO2)C1CCCN(Cc2cccn2-c2cccnc2)C1 (stereo not drawn)	none
N#Cc1ccccc1OCCCN1CCC(Cc2ccccc2)CC1	M1 antag 35
O=C(Nc1ccc(Cl)cc1)Nc1ccccc1CC[N+](=O)[O-]	CHO-K1 Ca antag 24
Cc1ccc(C(=O)c2c3ccccc3[n+]([O-])n2CCC(N)=O)cc1	none
CN(C)C(CNC(=O)CCS(=O)(=O)c1ccccc1)c1ccccc1 (stereo not drawn)	none
Cc1ccc2cccc(NC(=S)NC(=O)c3c(Br)cnn3C)c2n1	CHO-K1 Ca antag 26
Cc1cc2nc(C)n(CCCNC(=O)Nc3ccc(C#N)cc3)c2cc1C	M1 antag 57
O=C(NCc1ccccn1)c1cccc(NS(=O)(=O)c2cccc(F)c2)c1	none
COC(=O)CCc1c(C)[nH]c(=S)[nH]c1=O	CHRM1 PAM 21
O=C(O)CCN1C(=O)C(=C2CCCCCC2)SC1=S	none
O=C(CSc1nnc(-c2ccncc2)o1)Nc1ccc(F)c(F)c1	none
Cc1occc1C(=O)NNC1=CC(=O)CC(C)(C)C1	none
CCOc1ccc(S(=O)(=O)NCc2ccc3c(c2)OCO3)cc1NC(C)=O	none
CCN(CC(=O)Nc1ccc2c(c1)OCCO2)C(=O)/C=C/c1cccc(OC)c1OC	CHRM1 PAM 27, CHRM1 agonist 17
O=C(NCCCN1CCOCC1)C(=O)N/N=C/c1c2ccccc2cc2ccccc12	M1 antag 65.2
COc1cccc(C(=O)NC2CCCc3c2cnn3-c2ccc(C)c(C)c2)c1OC (stereo not drawn)	CHO-K1 Ca antag 38
O=C1Nc2ccccc2/C1=N\N=C\C1=C(N2CCOCC2)C(=C\c2ccccc2)/CC1	M1 antag 30
CC(C)(C)n1nnnc1C(c1cccs1)N(Cc1cccnc1)Cc1ccco1 (stereo not drawn)	M1 antag 98
CCN1CCN(Cc2cccc(Oc3ccc(Cl)cc3)c2)CC1	M1 antag 53.5
CC(C)(C)c1cc(C2=CSC3=NCCN23)cc(C(C)(C)C)c1O	M1 antag 36
CC(=O)Nc1cccc(-c2ccnc3c2CC(C)(C(=O)Nc2cccc(Oc4ccccc4)c2)O3)c1 (stereo not drawn)	none
COc1ccccc1C(=O)NC1CCN(C(=O)Nc2ccc(C)cc2)CC1	none
Nc1c(C(=O)NCc2ccccc2)nnn1Cc1ccccc1	none
CN(C)S(=O)(=O)c1cccc(C(=O)OCC(=O)Nc2sccc2C(N)=O)c1	M1 ag parental 20.9, M1 antag 37.2
O=C(/C=C/c1ccccc1)c1ccc2c(c1)OCO2	none
O=C(CSc1nnc(CNC(=O)c2cccs2)o1)Nc1ccccc1F	none
COc1cccc(N(C(=O)c2cccs2)c2nc3ccccc3s2)c1	CHO-K1 Ca antag 26
COc1ccc(C(C(=O)NC2CCCCC2)N(Cc2ccco2)C(=O)c2snc(C(N)=O)c2N)cc1 (stereo not drawn)	M1 antag 25
CCOc1ccc(S(=O)(=O)n2cc(F)c(=O)[nH]c2=O)cc1[N+](=O)[O-]	none
CC(C)CC1C(=O)N(Cc2cn(CC3CCCCC3)nn2)CCS(=O)(=O)N1Cc1ccc(-c2ccncc2)cc1 (stereo not drawn)	CHRM1 agonist 19
CCOC(=O)[C@]12CCCC=C1N(Cc1ccco1)C(=O)[C@H](CC(=O)N1CCSCC1)C2	none (no result: CHRM1 PAM, M1 antag, CHRM1 agonist)
COc1ccccc1C(CNC(=O)C1CC(=O)N(Cc2ccc(C)cc2)C1)N1CCCC1 (stereo not drawn)	none
COc1ccc(-c2cc(C(=O)N(C)CC(=O)Nc3cccc(F)c3)c3ccccc3n2)cc1OC	M1 antag 37
